Screening data (PubChem BioAssay)
A selection: hits, their analogues and other compounds. The true share with any hit is near 3.9%.
HepG2 viability: HepG2 cytotoxicity, counter-screen for TGF-b inhibitors; HepG2 CAGA-GFP viability, ATP luminescence, 18 h; Potency, µM (doses to about 46.1 µM), usual class: cytotoxic; actives 0.76% (n = 410,000); AID 588856
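HepG2 CAGA-GFP cells (1000/well, DMEM with 1% FBS) received compound, then TGF-beta at 500 pg/mL final, and were incubated 18 hours at 37 degrees C. Viability was read by CellTiter-Glo luminescence. Media-only wells were set as complete cell-killing and DMSO as no toxicity.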
HT1080 IDH1KD tx: kills HT-1080 cells with IDH1 knockdown; actives 2% (n = 360,000); HT-1080 IDH1 knockdown viability, ATP luminescence, 48 h; Potency, µM (titrated, usually from 46.1 µM), hits mostly cytotoxic; AID 686971
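% activity derives from luminescence (CellTiter-Glo), normalised to DMSO and no-cell wells. HT-1080-IDH1KD cells, 750/well, had 48 h compound exposure at 37 °C.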
ATXN2 expr inh: ATXN2 expression inhibition; Potency, µM (doses to about 57 µM), actives largely listed as inhibitors; HEK-293 ATXN2-luciferase reporter, luminescence, 24 h; actives 0.72% (n = 360,000); AID 1745845; note: nearly all actives have a fitted effect of over 55% in size
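qHTS (up to 57 uM final) was run with 24 h compound exposure of reporter cells at 37 °C. Each well was multiplexed: SteadyGlo luminescence measured ATXN2-luciferase expression after a fluorogenic Gly-Phe-AFC viability readout (25 uM final).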
HT1080NT lethal: kills 2HG-producing HT-1080-NT fibrosarcoma cells; HT-1080-NT fibrosarcoma viability, CellTiter-Glo ATP luminescence, 48 h; actives 1.6% (n = 360,000); AID 686970; Potency, µM (series often up to 46.1 µM), actives largely listed as cytotoxic;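 note: NT is the 2HG producing partner of a matched IDH1 knockdown line; nearly all actives have a fitted effect of over 55% in size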
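Toxicity toward the 2HG-producing NT line was scored as %Activity, normalised to DMSO and no-cell wells, from CellTiter-Glo luminescence after 48 hours' treatment.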
S2 tox: viability counter-screen for ATXN expression inhibitors; S2 cells (HEK-293 line with an ATXN2-luciferase reporter) viability, CellTiter-Fluor protease fluorescence, 24 h; Potency, µM (top dose mostly 56.7 µM), hits mostly cytotoxic; actives 0.49% (n = 400,000); AID 651635; note: nearly all actives have a fitted effect of over 40% in size
TGFb inhibitor: blocks TGF-b signaling | HepG2 CAGA-GFP TGF-b/SMAD3 reporter, GFP fluorescence, 18 h; TGF-beta stimulated, 500 pg/mL final | Potency, µM (series often up to 46.1 µM), usual class: inhibitors | actives 1.2% (n = 410,000) | AID 588855; note: nearly all actives have a fitted effect of over 65% in size
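Read-out: total well GFP (ex488/em500-530) summed from mean per-cell fluorescence. Cells: HEPG2 CAGA-GFP, 1% FBS DMEM, 18 h at 37 degrees C with 500 pg/mL final TGF-beta. Unstimulated wells served as the full-inhibition control; stimulated DMSO wells = 0%.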
Hits are given with their value; . = inactive; ? = inconclusive; / = not tested or not shown; ! = not confirmed by another sample. Calls come from the whole dose curve; as a rule, active = well fitted curve in the direction sought with a large enough effect; inconclusive = small, poorly fitted or top-dose-only effect, or another doubt; inactive = no such curve, though single readings can be large; an effect the other way counts as inactive or inconclusive.

SMILES	HepG2 viability	HT1080 IDH1KD tx	ATXN2 expr inh	HT1080NT lethal	S2 tox	TGFb inhibitor
CC(C)(C)c1ccc(CN2C3=NCCCN3c3ccccc32)cc1	16µM	23µM	?	?	?	?
O=c1c2cn[nH]c2nc(SCc2cccc(Br)c2)n1-c1ccc(Cl)cc1	.	/	/	/	/	.
COc1cc(C2C3=C(COC3=O)Oc3cc4c(cc32)OCO4)ccc1OC(C)=O (stereo unspecified)	.	5.8µM	.	?	?	.
O=C(Nc1ccc(Cl)c(Cl)c1)N[C@@H]1CC[C@@H](CCn2cc(C3CCCCC3)nn2)O[C@@H]1CO	/	23.1µM	/	20.6µM	/	/
Cc1ccccc1CS(=O)(=O)Cc1ccc(C(=O)NCCc2ccc(Cl)cc2)o1	.	/	/	/	/	14.1µM
CCN1/C(=C/c2ccc3cc(C)ccc3[n+]2CC)Sc2cc(C)ccc21	.	23µM	?	16µM	/	.
Cc1ccc2c(c1)[C@H]1[C@H](CO2)[C@H](c2ccccc2)[C@]2(C)C(=O)Nc3ccc(F)cc3C(=O)N12	.	5.8µM	?	?	?	.
CC(=O)OCC(NC(=O)C1CCCN1C(=O)OC(C)(C)C)C1OC(n2ccc(=O)[nH]c2=O)C(OC(C)=O)C1OC(C)=O (stereo unspecified)	.	/	/	/	/	.
O=C(/C=C/c1ccccc1)NC(NC(=S)Nc1cccc(Cl)c1)C(Cl)(Cl)Cl (stereo unspecified)	10µM	?	?	?	?	16µM
CNC[C@@H]1CC[C@@H](N)[C@@H](O[C@H]2[C@H](O)[C@@H](O[C@H]3OC[C@](C)(O)[C@H](NC)[C@H]3O)[C@H](N)C[C@@H]2N)O1	/	/	/	/	.	/
c1ccc(COc2ccccc2CNC23CC4CC(CC(C4)C2)C3)cc1	10µM	16µM	16µM	13µM	/	?
Cn1c(N2CCCCS2(=O)=O)nc(C(=O)NCc2ccc(F)cc2)c(O)c1=O	/	/	.	/	/	/
COc1ccc(C)cc1NS(=O)(=O)c1ccc2c(c1)CCCN2C(C)=O	.	/	.	/	.	.
CN1/C(=C/c2cc[n+](C)c3ccccc23)C=Cc2ccccc21	.	5.8µM	3.8µM	7.3µM	?	?
C=CC(=O)N1c2ccccc2Sc2ccc(NC(=O)OCC)cc21	.	?	?	?	?	16µM
CC(=O)Cn1ncc(Br)c(Br)c1=O	.	7.3µM	?	10µM	?	?
COCCN1CCN(C(=O)c2cnn(-c3nccc(-c4ccccc4OC)n3)c2-c2ccco2)CC1	/	/	/	/	.	/
CC1=C(C(=O)N(C(C)C)C(C)C)CC(CC(=O)NCCCCc2ccccc2)C(=O)N1Cc1ccc(C(C)(C)C)cc1 (stereo unspecified)	18µM	?	?	?	?	11µM
O=C(CCCn1c(=O)c2cccn2c2ccccc21)Nc1cc(C(F)(F)F)ccc1Cl	.	/	/	/	/	.
C=CC[C@H](CC(=O)N(CCO)Cc1ccccc1)C(=O)N[C@H](COC(=O)[C@@H](CC=C)Cc1ccc(F)cc1)C(C)(C)C	.	?	?	.	/	?
Cn1cc(-c2ccc3nnc(Sc4ccc5ncccc5c4)n3n2)cn1	/	/	.	/	/	/
O=C(N/N=C/c1ccccc1)c1[nH]c2ccc(Br)cc2c1-c1ccccc1	.	0.73µM	.	0.46µM	?	?
CCCCCCCCCCCCCCCCCCNC(=O)OC1CCN(C(=O)OC[C@H](COC(=O)N(Cc2cccc[n+]2CC)C(=O)c2ccccc2OC)OC)CC1	/	/	35µM	/	35µM	/
O=C(Nc1cccc(C(F)(F)F)c1)Nc1ccc2snnc2c1	.	/	?	/	.	7.08µM
CC1Cn2c(C(=O)NCCc3ccc(Cl)cc3)cc3cccc(c32)S1 (stereo unspecified)	.	/	/	/	/	?
SMILES	HepG2 viability	HT1080 IDH1KD tx	ATXN2 expr inh	HT1080NT lethal	S2 tox	TGFb inhibitor
CN(CC(=O)NC(=O)NCc1ccccc1)CC(=O)Nc1ccc(Cl)c(C(F)(F)F)c1	.	?	.	18µM	.	?
CCOc1ccccc1C1C(C(=O)OC)=C(N)OC2=C1C(=O)CCC2 (stereo unspecified)	.	.	.	.	.	.
Cc1ccc(C(=O)Nc2nc3ccccc3c(=O)s2)cc1	.	7.9µM	.	?	.	?
CCC[C@H]1C[C@H](C(=O)N[C@@H]([C@@H]2O[C@@H](SC)[C@@H](O)[C@@H](O)[C@@H]2O)[C@H](C)Cl)N(C)C1	/	/	.	/	/	/
CN(C)CC(C)(C)CNc1nn2c(-c3ccccc3)nnc2cc1C1CCC1	/	/	0.769µM	/	/	/
C=CCC[C@@H](Cc1ccc(F)cc1)C(=O)OC[C@@H]1CCCN1C(=O)[C@H](CC=C)CC(=O)N[C@H](CO)Cc1ccccc1	.	.	?	.	/	11.2µM
COc1ccc(-c2cc(C(=O)N3CCN(c4ccccc4)CC3)c3ccccc3n2)cc1	.	1.8µM	.	?	?	.
c1ccc2c(C3=NNC(=NC4CCCCC4)SC3)c[nH]c2c1	.	?	.	?	.	?
CCOC(=O)CSC1=NC(=O)/C(=C\c2ccc(Cl)cc2)S1	.	?	25.1µM	.	?	.
CCCNC(=O)C1(C)CCCN(CCC(=O)c2ccccc2)C1 (stereo unspecified)	14.1µM	?	.	?	.	15.8µM
O=C(CSc1nc2c([nH]c3ccccc32)c(=O)n1-c1ccccc1)Nc1ccccc1C(F)(F)F	.	/	/	/	/	.
CCOC(=O)Nc1cc(=O)c2ccccc2o1	.	?	.	8.9µM	.	.
COCC(=O)Nc1cc(C(=O)N2CCCOc3c(cccc3OC)C2)c2c(c1)nc(C1CCC1)n2C	/	/	/	/	.	/
O=C(c1ccc(Br)cc1)c1cc([N+](=O)[O-])ccc1N1CCCCC1	.	2.1µM	.	1.8µM	?	.
COc1cc(CNC(C)c2ccccc2)cc(Br)c1OCc1ccccc1 (stereo unspecified)	.	?	?	16µM	?	?
Cn1c(C(=O)N2CCN(c3ccc(Cl)cc3)CC2)cc2c(=O)[nH]c3ccccc3c21	.	.	.	.	.	.
Cc1ccc(C)c(CSc2nc3[nH]ncc3c(=O)[nH]2)c1	.	1.8µM	.	1.3µM	.	.
CCC1=Nc2cc(C(=O)NCc3ccc(C)cc3)ccc2Sc2ccc(C)cc21	.	/	/	/	/	.
COc1ccc(OCC(O)CN2CCCCCC2)cc1 (stereo unspecified)	.	.	.	.	.	.
CN(Cc1cnc2nc(N)nc(N)c2n1)c1ccc(C(=O)N[C@@H](CCC(=O)O)C(=O)O)cc1	.	0.046µM!	32µM!	0.0052µM!	?	.
Cc1ccc(C2Oc3ccccc3C3=C2C(c2cccs2)n2ncnc2N3)cc1 (stereo unspecified)	.	?	.	21µM	.	.
CC(C)C(=O)N(c1ccc2oc(=O)sc2c1)S(=O)(=O)c1cccs1	.	.	.	.	.	?
CCN(CC)CC(O)Cn1c(C)c(-c2ccccc2)c2cc([N+](=O)[O-])ccc21 (stereo unspecified)	.	?	?	21µM	.	?
